# Source: PubChem BioAssay
# Active and inactive are the calls of the source.
# Columns and labels:
# [1] = small molecules captured by biotinylated probe aFSTL3 – biochemical, small-molecule microarray, fluorescence 635/667, stem cell growth factor project, primary screen (AID 1064); conditions: higher = more signal;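 further: measures binding of the biotinylated anti-FSTL3 antibody to printed compounds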
# [2] = binders from COS7 lysate, DM2A8 probe, primary screen, torsin A project, cell lysate, small-molecule microarray, fluorescence 635/667 (AID 1065); conditions: higher = more signal, COS7 lysate expressing mutant human TOR1A
# [3] = small molecules captured by biotinylated probe aFGF2 – biochemical, small-molecule microarray, fluorescence 635/667, stem cell growth factor project, primary screen (AID 1067); conditions: higher = more signal;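 further: measures binding of biotinylated aFGF2 protein to printed compounds on slides; z-score merges feature fluorescence and signal-to-noise across triplicate slides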
# [4] = small molecules captured by biotinylated probe aFGF10 – biochemical, small-molecule microarray, fluorescence 635/667, stem cell growth factor project, primary screen (AID 1071); conditions: higher = more signal;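 further: score merges 667 nm spot intensity and signal to noise from triplicate slides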
# [5] = target: Neurogenic locus notch homolog protein 2 (Homo sapiens) (UniProt Q04721); test: small molecules binding Notch2 protein – biochemical, small-molecule microarray, 635 nm fluorescence, stem cell growth factors, primary screen (AID 1073); conditions: higher = more signal
# [6] = target: Pro-neuregulin-1, membrane-bound isoform (Homo sapiens) (UniProt Q02297); test: small molecules binding neuregulin-1 protein – biochemical, small-molecule microarray, fluorescence 635/667, psychiatric disease protein project, primary screen (AID 1075); conditions: NRG1 binding, 635 nm fluorescence, higher = more signal;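 further: score combines 667 nm spot fluorescence with signal to noise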
# [7] = tested on: Neuregulin-1 EGF-like domain; test: small molecules binding NRG1 EGF domain – biochemical, small-molecule microarray, 635 nm fluorescence, primary screen (AID 1081); conditions: higher = more signal;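 further: binding of the protein to compounds printed on small-molecule microarray slides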
# [8] = FRG1 expression reporter modulators in myotubes – cell-based, C2C12 myotubes, firefly/Renilla luciferase, luminescence, FRG1 inhibition for FSHD, primary screen (AID 1084); conditions: FRG1 promoter luciferase, higher = more signal, called active from +8 up or from −8 down
# [9] = small molecules captured by biotinylated probe aFST – biochemical, small-molecule microarray, fluorescence 635/667, stem cell growth factor project, primary screen (AID 1086); conditions: higher = more signal;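 further: score merges 667 nm fluorescence with signal-to-noise of each printed compound spot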
# [10] = binders of probe aHhip on microarray, primary screen, stem cell growth factor project, biochemical, small-molecule microarray, fluorescence 635/667 (AID 1087); conditions: higher = more signal;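 further: score merges spot fluorescence at 667nm with spot signal to noise ratio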
# [11] = tested on: PRMT1 (protein arginine N-methyltransferase 1); test: small molecules binding arginine methyltransferase PRMT1 – biochemical, small-molecule microarray, 635 nm fluorescence, primary screen (AID 1088); conditions: higher = more signal;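 further: binding of Prmt1 protein to compounds spotted on small-molecule microarray slides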
# [12] = growth effects on S. cerevisiae YJM789 – YJM789 clinical isolate, OD600, 24 h, basal, primary screen (AID 1089); conditions: higher = more signal, called active from +8 up or from −8 down;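 further: growth of clinical yeast isolate S. cerevisiae YJM 789 seeded 1000 cells per well; test concentration not given here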
# [13] = S. pombe growth modifiers, basal conditions – strain 972, OD600, 24 h, no modulator, primary screen (AID 1090);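 further: basal condition with compound alone and no growth modifier present; test concentration not given here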; conditions: S. pombe 972 growth, higher = more signal, called active from +8 up or from −8 down
# [14] = budding yeast growth modifiers under rapamycin – strain BY4716, OD600, 96 h, primary screen (AID 1091); further: test concentration not given here; conditions: S. cerevisiae BY4716 + rapamycin, higher = more signal, called active from +8 up or from −8 down
# [15] = target: Torsin-1A-interacting protein 2 (Homo sapiens) (UniProt Q8NFQ8); test: small molecules binding lysate-expressed LULL1 – cell lysate, human LULL1 lysate, 635/667 nm fluorescence, primary screen (AID 1092); conditions: small-molecule microarray, hLULL1 lysate binding, 635 nm fluorescence; higher = more signal;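 further: probe is lysate of COS7 cells overexpressing human LULL1; score merges per-feature 667 nm fluorescence with signal-to-noise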
# [16] = optical density change of DRC41 E. coli – strain DRC41, OD650, 24 h, E. coli filamentation project, primary screen (AID 1093);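 further: MC1000 strain lacking acrAB efflux and sulA so SOS filamentation is blocked; test concentration not given here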; conditions: E. coli DRC41 growth, higher = more signal, called active from +8 up or from −8 down
# [17] = probe aLefty2 binding to arrayed compounds – biochemical, biotinylated probe, 635/667 nm fluorescence, primary screen (AID 1094); conditions: small-molecule microarray, higher = more signal;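 further: score merges spot fluorescence near 667 nm with spot signal-to-noise ratio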
# [18] = tested on: Noggin (protein binding on small-molecule microarray); test: small molecules binding Noggin protein – biochemical, 635/667 nm fluorescence, primary screen (AID 1095); conditions: 635 nm fluorescence, higher = more signal;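 further: score merges 667 nm feature fluorescence with signal to noise over triplicate slides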
# [19] = target: Neurogenic locus notch homolog protein 3 (Homo sapiens) (UniProt Q9UM47); test: small molecules binding NOTCH3 protein – biochemical, 635/667 nm fluorescence, primary screen (AID 1096); conditions: small-molecule microarray, 635 nm fluorescence, higher = more signal
# [20] = probe aEGFR binding to arrayed compounds – biochemical, biotinylated probe, 635/667 nm fluorescence, primary screen (AID 1097); conditions: small-molecule microarray, higher = more signal;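 further: probe is a biotinylated anti-EGFR antibody binding compounds printed on slides; score combines fluorescence near 667 nm and signal to noise of each spot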
# Sequence of Neurogenic locus notch homolog protein 3 (Homo sapiens) (Q9UM47 whole entry, looked up): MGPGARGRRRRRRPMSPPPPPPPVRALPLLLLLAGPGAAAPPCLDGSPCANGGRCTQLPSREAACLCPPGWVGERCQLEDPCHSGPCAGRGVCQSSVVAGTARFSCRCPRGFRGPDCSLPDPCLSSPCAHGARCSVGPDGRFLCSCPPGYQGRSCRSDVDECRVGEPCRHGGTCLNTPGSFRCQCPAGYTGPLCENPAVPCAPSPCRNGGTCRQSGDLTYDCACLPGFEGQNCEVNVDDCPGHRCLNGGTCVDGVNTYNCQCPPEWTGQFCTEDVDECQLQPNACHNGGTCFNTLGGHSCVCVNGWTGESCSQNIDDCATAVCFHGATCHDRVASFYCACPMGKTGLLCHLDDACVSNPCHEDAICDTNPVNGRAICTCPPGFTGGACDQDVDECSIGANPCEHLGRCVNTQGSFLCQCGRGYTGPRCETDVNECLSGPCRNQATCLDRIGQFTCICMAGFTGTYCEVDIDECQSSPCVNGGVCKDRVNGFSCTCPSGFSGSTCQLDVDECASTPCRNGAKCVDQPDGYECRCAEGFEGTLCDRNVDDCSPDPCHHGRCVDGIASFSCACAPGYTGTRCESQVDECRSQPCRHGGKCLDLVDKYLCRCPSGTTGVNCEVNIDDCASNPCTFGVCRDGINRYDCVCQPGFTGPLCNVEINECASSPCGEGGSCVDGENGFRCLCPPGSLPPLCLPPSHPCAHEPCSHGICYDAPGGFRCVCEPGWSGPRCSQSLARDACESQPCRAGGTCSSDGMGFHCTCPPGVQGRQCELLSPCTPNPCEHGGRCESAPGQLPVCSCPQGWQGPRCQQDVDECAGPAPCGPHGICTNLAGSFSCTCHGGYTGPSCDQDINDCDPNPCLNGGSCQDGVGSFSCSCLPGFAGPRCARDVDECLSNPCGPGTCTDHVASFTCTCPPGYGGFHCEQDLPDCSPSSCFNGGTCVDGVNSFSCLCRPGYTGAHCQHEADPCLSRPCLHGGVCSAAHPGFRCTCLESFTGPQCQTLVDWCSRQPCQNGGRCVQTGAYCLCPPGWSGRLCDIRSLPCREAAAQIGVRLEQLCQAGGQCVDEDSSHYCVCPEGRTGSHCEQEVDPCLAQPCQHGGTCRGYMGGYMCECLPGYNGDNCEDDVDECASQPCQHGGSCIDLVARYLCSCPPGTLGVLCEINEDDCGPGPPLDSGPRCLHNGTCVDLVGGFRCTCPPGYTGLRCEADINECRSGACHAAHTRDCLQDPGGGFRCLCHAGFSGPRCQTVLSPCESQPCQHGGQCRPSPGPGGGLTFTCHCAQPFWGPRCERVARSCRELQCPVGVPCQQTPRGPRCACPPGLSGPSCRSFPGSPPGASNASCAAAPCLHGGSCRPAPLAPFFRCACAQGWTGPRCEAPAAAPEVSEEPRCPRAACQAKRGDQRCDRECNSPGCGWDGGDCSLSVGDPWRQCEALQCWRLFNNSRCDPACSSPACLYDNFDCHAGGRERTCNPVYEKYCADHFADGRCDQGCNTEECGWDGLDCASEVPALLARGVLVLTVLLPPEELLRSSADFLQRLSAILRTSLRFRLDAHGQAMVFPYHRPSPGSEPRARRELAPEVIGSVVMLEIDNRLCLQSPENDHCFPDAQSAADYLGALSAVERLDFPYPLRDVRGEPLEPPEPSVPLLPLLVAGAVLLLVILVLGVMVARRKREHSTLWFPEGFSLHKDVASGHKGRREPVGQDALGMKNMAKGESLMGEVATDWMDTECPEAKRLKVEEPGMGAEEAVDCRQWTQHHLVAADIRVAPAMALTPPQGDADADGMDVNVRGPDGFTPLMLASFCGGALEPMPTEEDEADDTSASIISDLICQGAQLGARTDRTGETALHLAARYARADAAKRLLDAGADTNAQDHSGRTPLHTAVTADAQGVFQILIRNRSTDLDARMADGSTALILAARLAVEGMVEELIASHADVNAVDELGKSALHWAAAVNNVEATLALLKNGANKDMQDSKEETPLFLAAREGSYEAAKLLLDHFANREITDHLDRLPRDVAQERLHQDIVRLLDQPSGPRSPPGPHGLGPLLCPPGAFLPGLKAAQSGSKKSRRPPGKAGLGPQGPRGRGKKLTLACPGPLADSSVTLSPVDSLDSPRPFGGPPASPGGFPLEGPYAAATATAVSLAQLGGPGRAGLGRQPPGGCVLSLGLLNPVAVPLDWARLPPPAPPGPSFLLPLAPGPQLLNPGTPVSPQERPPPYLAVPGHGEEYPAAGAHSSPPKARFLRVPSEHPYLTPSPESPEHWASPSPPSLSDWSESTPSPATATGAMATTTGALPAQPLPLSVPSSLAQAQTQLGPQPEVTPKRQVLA
# Sequence of Pro-neuregulin-1, membrane-bound isoform (Homo sapiens) (Q02297 whole entry, looked up, the tested form may be a part, canonical isoform): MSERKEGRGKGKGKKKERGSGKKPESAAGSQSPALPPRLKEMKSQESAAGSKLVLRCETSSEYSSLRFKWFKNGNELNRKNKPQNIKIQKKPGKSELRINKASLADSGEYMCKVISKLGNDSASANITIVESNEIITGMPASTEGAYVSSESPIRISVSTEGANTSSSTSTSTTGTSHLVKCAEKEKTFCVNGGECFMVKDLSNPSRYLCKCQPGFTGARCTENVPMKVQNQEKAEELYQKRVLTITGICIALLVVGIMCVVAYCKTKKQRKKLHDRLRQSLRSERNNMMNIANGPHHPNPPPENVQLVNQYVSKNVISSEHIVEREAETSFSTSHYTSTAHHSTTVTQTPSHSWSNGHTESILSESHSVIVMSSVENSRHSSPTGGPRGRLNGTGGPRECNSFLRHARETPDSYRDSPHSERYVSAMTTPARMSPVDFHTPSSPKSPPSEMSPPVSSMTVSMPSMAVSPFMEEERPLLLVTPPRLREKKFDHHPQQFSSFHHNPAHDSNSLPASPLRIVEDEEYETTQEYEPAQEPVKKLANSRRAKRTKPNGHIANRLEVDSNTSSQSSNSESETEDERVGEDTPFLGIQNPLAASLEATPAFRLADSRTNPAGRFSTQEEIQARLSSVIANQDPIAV
# Sequence of Torsin-1A-interacting protein 2 (Homo sapiens) (Q8NFQ8 whole entry, looked up): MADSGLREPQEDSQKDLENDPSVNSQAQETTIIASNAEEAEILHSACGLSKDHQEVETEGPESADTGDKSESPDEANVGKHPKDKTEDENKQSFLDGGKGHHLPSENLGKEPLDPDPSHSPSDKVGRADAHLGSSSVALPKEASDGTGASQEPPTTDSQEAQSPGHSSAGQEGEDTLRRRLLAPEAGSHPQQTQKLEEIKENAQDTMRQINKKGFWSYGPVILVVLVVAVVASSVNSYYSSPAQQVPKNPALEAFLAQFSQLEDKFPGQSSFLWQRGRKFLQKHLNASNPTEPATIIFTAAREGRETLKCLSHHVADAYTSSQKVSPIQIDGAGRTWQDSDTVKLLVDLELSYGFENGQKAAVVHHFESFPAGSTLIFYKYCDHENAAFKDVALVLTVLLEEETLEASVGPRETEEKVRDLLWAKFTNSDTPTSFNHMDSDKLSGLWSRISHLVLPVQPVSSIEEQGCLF
SMILES,composite z-score [1],composite z-score [2],composite z-score [3],composite z-score [4],composite z-score [5],composite z-score [6],composite z-score [7],z-score [8],composite z-score [9],composite z-score [10],composite z-score [11],z-score [12],z-score [13],z-score [14],composite z-score [15],z-score [16],composite z-score [17],composite z-score [18],composite z-score [19],composite z-score [20]
COCCOC(=O)N1C(=O)[C@@]2(c3cc(C#CC4=CCCCC4)ccc31)[C@H](C(N)=O)[C@H]1C(=O)O[C@H](c3ccccc3)[C@H](c3ccccc3)N1[C@@H]2c1ccc(OCCO)cc1,-0.809,0.897,-0.0009,0.806,0.254,0.514,1.19,-0.408 (inactive),-0.335,-0.237,1.54,1.44 (inactive),1.28 (inactive),3.59 (inactive),1.6,-0.385 (inactive),-0.399,0.904,1.01,-0.238
C=CCNC(=O)[C@H]1[C@@H]2C(=O)O[C@@H](c3ccccc3)[C@@H](c3ccccc3)N2[C@@H](c2ccc(O)cc2)[C@]12C(=O)N(C(=O)OCCOC)c1ccc(C#CCNC(N)=O)cc12,-0.14,-0.019,-0.0996,0.379,0.729,0.0037,0.879,-0.226 (inactive),0.007,0.0722,1.42,0.905 (inactive),0.311 (inactive),1.63 (inactive),0.922,-0.781 (inactive),0.136,0.79,0.924,0.0821
CC(C)C[C@@H]1NC(=O)[C@H]2C[C@@H](C(=O)NCCCCCCN(C)C)[C@@H](c3ccc(O)cc3)N2C1=O,-0.0795,1.44,-0.0366,1.16,0.285,0.717,1.48,3.69 (inactive),0.0151,0.0274,1.56,-0.924 (inactive),-0.48 (inactive),-0.734 (inactive),3.1,-0.613 (inactive),0.0829,0.248,1.14,0.122
COCCOC(=O)N1C(=O)[C@@]2(c3cc(C#CCNC(N)=O)ccc31)[C@H](C(=O)NC[C@H](O)c1ccccc1)[C@H]1C(=O)O[C@H](c3ccccc3)[C@H](c3ccccc3)N1[C@@H]2c1ccccc1OCCO,-0.12,0.294,-0.0899,0.745,1.11,0.891,1.09,-0.864 (inactive),-0.177,-0.113,1.55,1.56 (inactive),1.11 (inactive),3.45 (inactive),2.6,-0.124 (inactive),-0.0644,1.72,0.98,-0.118
COCCOC(=O)N1C(=O)[C@@]2(c3cc(C#CC4=CCCCC4)ccc31)[C@H](C(=O)Nc1nc3ccccc3s1)[C@H]1C(=O)O[C@H](c3ccccc3)[C@H](c3ccccc3)N1[C@@H]2c1ccccc1OCCO,0.346,0.189,0.0871,0.77,1.49,1.15,1.08,1.29 (inactive),0.965,0.463,1.55,1.25 (inactive),0.812 (inactive),3.25 (inactive),2.15,0.859 (inactive),0.255,0.883,1.07,0.411
CC(=O)NCCCC[C@@H]1NC(=O)[C@@H]2C[C@H](C(=O)NCCCCCCNC(=O)CS)[C@H](c3cccc(OCCO)c3)N2C1=O,0.0659,0.311,-0.0212,0.283,0.149,0.632,1.24,0.743 (inactive),0.414,-0.299,1.55,-0.531 (inactive),-0.507 (inactive),-0.0963 (inactive),2.03,-0.329 (inactive),0.498,0.452,0.249,-0.112
NC(=O)[C@@H]1[C@H]2C(=O)O[C@H](c3ccccc3)[C@H](c3ccccc3)N2[C@H](c2ccc(O)cc2)[C@@]12C(=O)Nc1ccc(C#CC3(O)CCCCCC3)cc12,0.372,0.167,0.0075,0.244,0.0065,0.959,1.42,0.854 (inactive),-0.0686,-0.0645,0.454,0.505 (inactive),-0.133 (inactive),0.639 (inactive),2.14,-0.441 (inactive),-0.072,-0.6,-0.395,-0.178
[N-]=[N+]=NCc1ccccc1C[C@@]1(C(=O)NCC(O)CO)N=C(c2ccc(OCCCO)cc2)O[C@@H]1c1ccccc1N=[N+]=[N-] (stereo not given in full),0.516,-0.133,0.0109,0.451,0.669,1.78,1,-0.755 (inactive),1.66,0.0139,1.53,-1.01 (inactive),-0.348 (inactive),1.99 (inactive),3.53,1.73 (inactive),0.36,0.633,0.618,0.118
C=C(CCCC)C(=O)CC[C@@H](OC(=O)c1cccnc1)c1ccc(CO)o1,-0.45,0.0802,-0.008,0.601,0.88,1.05,1.07,-0.434 (inactive),0.391,0.122,1.55,0.544 (inactive),0.115 (inactive),0.275 (inactive),1.45,-0.211 (inactive),-0.105,1.61,1.12,0.021
C=C(COC)/C(=C/C[C@@H](OC(C)=O)c1ccc(CO)o1)c1cnc2ccccc2c1,-0.258,0.434,0.0472,1.11,1.65,1.02,1.04,0.527 (inactive),0.408,0.364,1.54,1.17 (inactive),-0.721 (inactive),0.951 (inactive),0.612,1.27 (inactive),0.0624,1.72,1.04,0.0821
